Experimental data published in PubChem BioAssay (NCATS).
Several values for one entry are separate records, joined by “and”; a condition that tells them apart may be missing. Equal values may be shown once. Inconclusive results are not listed. Where a call stands in place of a potency, no number is given. A number with no mark means an inactive call. Activity calls are given as the source filed them. Unless noted, calls come from the whole dose curve; as a rule, active = well fitted curve in the direction sought with a large enough effect; inconclusive = small, poorly fitted or top-dose-only effect, or another doubt; inactive = no such curve, though single readings can be large; an effect the other way counts as inactive or inconclusive.

What was measured:
[1] = qHTS to identify inhibitors of the type 1 interferon - major histocompatibility complex class I in skeletal muscle: primary screen against the NCATS Pharmaceutical Collection (AID 1347407);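 note: luminescence of HiBiT knocked into endogenous HLA-B as interferon-induced MHC class I level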
How it was run: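 Luminescence from HiBiT-tagged endogenous HLA-B*08:01 served as the read-out of IFN-beta-induced MHC class I in CRISPR-engineered C25cl48 myoblasts. Cells received 4 ng/ml IFN-beta plus compound (high final 46 uM, […]) for 24 h.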

[2] = qHTS to identify inhibitors of the type 1 interferon - major histocompatibility complex class I in skeletal muscle: primary screen against the NCATS Mechanism Interrogation Plate v5.0 (MIPE) Libary (AID 1347411); note: nearly all actives have a fitted effect of over 65% in size
How it was run: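 Luminescence from CRISPR HiBit-tagged endogenous HLA-B in human myoblasts reported MHC class I level after 24 h of IFN-beta (4 ng/ml) plus compound. Compounds ran as 11-point 1:3 series, top 46 uM final.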

[3] = biological target: Protein phosphatase 1D (Homo sapiens) (UniProt O15297); experiment: RapidFire Mass Spectrometry qHTS Assay for Modulators of WT P53-Induced Phosphatase 1 (WIP1) (AID 1347424);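 note: amount of dephosphorylated VEPPL-S-QETFS peptide product formed by WIP1; series mostly up to about 63 µM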
How it was run: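 RapidFire mass spectrometry measured dephosphorylated peptide after 5 min room-temperature reaction of 2 uM VEPPL-pS-QETFS with 10 nM WIP1 (50 mM Tris-HCl pH 7.5, 30 mM MgCl2, 0.1 mM EGTA, BSA), following 1 hr compound preincubation; 1 uM isotope-labelled product standard.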

[4] = biological target: Protein phosphatase 1D (Homo sapiens) (UniProt O15297); experiment: Rhodamine-PBP qHTS Assay for Modulators of WT P53-Induced Phosphatase 1 (WIP1) (AID 1347425)
How it was run: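 5 nM WIP1 + 10 uM Rh-PBP, 50 mM Tris pH 7.5, 30 mM MgCl2, 1 mM TCEP, 0.1 mM EGTA, BSA; cpds pinned, 1 hr RT; + 10 uM phosphopeptide; fluorescence 1-min reads x 11 min; delta = f1 - f0.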

[5] = Primary qHTS for inhibitors of La Crosse Virus (LACV) - induced cell death in SH-SY5Y cells (AID 1508616);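 note: top concentration of the series differs between compounds; higher means more rescue of cells from virus-induced death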
How it was run: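 Rescue of virus-induced death was read as ATPLite luminescence after 6 days at 37C, scaled between DMSO wells with LACV and without virus. Cells were SH-SY5Y, 6000/well, infected at 0.01 MOI after compound addition.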

[6] = biological target: Calcium and integrin-binding protein 1 (Homo sapiens) (UniProt Q99828); experiment: Primary qHTS for Identification of Calcium Integrin Binding Protein 1 (CIB1) Competitor (AID 1508620);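 note: GST tagged CIB1 binding a fluorescein labelled alphaIIb integrin peptide tracer; top concentration of the series differs between compounds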
How it was run: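 CIB1-GST (1 uM final) and compound incubated 15 min at room temperature before adding FITC-alphaIIb peptide tracer (100 nM final). Competition for binding read by fluorescence polarization (ex 480, em 540) after another 15 min at room temperature.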

[7] = Primary qHTS for small molecule stabilizers of the endoplasmic reticulum resident proteome: Secreted ER Calcium Modulated Protein (SERCaMP) assay (AID 1508630)
How it was run: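 The SH-SY5Y reporter protocol was run at 3 concentrations up to 38.3 uM (primary) or 11 concentrations (follow-up): 16 h compound, 100 nM thapsigargin for 4 h, then extracellular luciferase luminescence.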

[8] = A High-Content qHTS Against Drug Library for the Identification of Small Molecules that Inhibit DYT1 Early Onset Primary Dystonia-Associated Cell Pathology (AID 1645839; calls by dose curve; note: series mostly up to about 46 µM)
How it was run: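 High-content imaging quantified EGFP-TorsinA mislocalization in HEK293-derived cells inducibly expressing DYT1 mutant torsinA, after 48 h exposure to compound given together with tetracycline induction. Cell count served as a toxicity channel alongside %pathology.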

[9] = biological target: Cytochrome P450 2D6 (Homo sapiens) (UniProt P10635); experiment: Cytochrome P450 family 2 subfamily D member 6 (CYP2D6) small molecule antagonists: luciferase biochemical (cell-free) qHTS assay (AID 1645840; active = well fitted curve in the direction sought with a large enough effect in the repeat runs; an effect the other way counts as inactive or inconclusive; note: nearly all actives have a fitted effect of over 55% in size; note: potency is the fitted concentration of half-maximal effect)
How it was run: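 P450-Glo CYP2D6 system: proluciferin substrate converted by enzyme to luciferin, read by luminescence proportional to activity. Enzyme-substrate mix with compound 10 min at room temperature, then NADPH regeneration 1 h before detection reagent.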

[10] = biological target: Cytochrome P450 2C9 (Homo sapiens) (UniProt P11712); experiment: Cytochrome P450 family 2 subfamily C member 9 (CYP2C9) small molecule antagonists: luciferase biochemical (cell-free) qHTS assay (AID 1645842; active = well fitted curve in the direction sought with a large enough effect in the repeat runs; an effect the other way counts as inactive or inconclusive; note: nearly all actives have a fitted effect of over 55% in size; note: potency is the fitted concentration of half-maximal effect)
How it was run: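 P450-Glo CYP2C9 system: proluciferin substrate with enzyme in mix containing 0.4% BSA, 10 min at room temperature, then NADPH regeneration solution added and incubated 1 h at 37C. Detection reagent stopped reaction; luminescence read after 20 min as RLU.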

[11] = Primary qHTS for inhibitors of nuclear receptor binding SET domain protein 2 (NSD2) in an isogenic RCH-ACV NSD2 p.E1099K mutant (9B) (AID 1645876); note: nearly all actives have a fitted effect of over 70% in size; note: potency is the fitted concentration of half-maximal effect
[12] = biological target: Cytochrome P450 3A4 (Homo sapiens) (UniProt P08684); experiment: Cytochrome P450 family 3 subfamily A member 4 (CYP3A4) small molecule antagonists: luciferase qHTS assay (AID 1645841; active = well fitted curve in the direction sought with a large enough effect in the repeat runs; an effect the other way counts as inactive or inconclusive; note: nearly all actives have a fitted effect of over 45% in size)
How it was run: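 Luminescent CYP3A4 activity readout: compounds plus enzyme-substrate mix 10 min at room temperature, reaction started with NADPH regenerating system for 1 h, stopped with detection reagent, read after 20 min. Ketoconazole served as control.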

[13] = Primary qHTS for inhibitors of nuclear receptor binding SET domain protein 2 (NSD2) in an RCH-ACV wild type WT cells (2C) (AID 1645877); note: nearly all actives have a fitted effect of over 70% in size
[14] = Counterscreen qHTS for small molecule stabilizers of the endoplasmic reticulum resident proteome: GLuc-NoTag assay (AID 1508627); note: series mostly up to about 76 µM
How it was run: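 Counterscreen line: SH-SY5Y-GLuc-NoTag cells, treated with compound 19 hr before a 4 hr, 100 nM thapsigargin calcium depletion. Secreted Gaussia luciferase in the medium was measured by luminescence after coelenterazine was added (0.07x final), with cells unlysed.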

[15] = Confirmatory qHTS for small molecule stabilizers of the endoplasmic reticulum resident proteome: Secreted ER Calcium Modulated Protein (SERCaMP) assay (AID 1508628); note: nearly all actives have a fitted effect of over 40% in size; note: potency is the fitted concentration of half-maximal effect
How it was run: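 Reporter secretion upon ER calcium depletion (100 nM thapsigargin, 4 h, 37C) is measured as medium luminescence with coelenterazine, after 16 h compound pretreatment of SH-SY5Y-GLuc-SERCaMP cells; primary at three concentrations up to 38.3 uM, follow-up at 11 (up to 76.6 uM).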

[16] = Cell Viability qHTS for small molecule stabilizers of the endoplasmic reticulum resident proteome (AID 1508629); details: cell viability counter-screen, 100 nM thapsigargin for final 4 h;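 note: human SH-SY5Y neuroblastoma cells carrying the GLuc-SERCaMP reporter; compound exposure about 46 h in total before the viability read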

Sequence of Cytochrome P450 2D6 (Homo sapiens) (P10635 whole entry, looked up): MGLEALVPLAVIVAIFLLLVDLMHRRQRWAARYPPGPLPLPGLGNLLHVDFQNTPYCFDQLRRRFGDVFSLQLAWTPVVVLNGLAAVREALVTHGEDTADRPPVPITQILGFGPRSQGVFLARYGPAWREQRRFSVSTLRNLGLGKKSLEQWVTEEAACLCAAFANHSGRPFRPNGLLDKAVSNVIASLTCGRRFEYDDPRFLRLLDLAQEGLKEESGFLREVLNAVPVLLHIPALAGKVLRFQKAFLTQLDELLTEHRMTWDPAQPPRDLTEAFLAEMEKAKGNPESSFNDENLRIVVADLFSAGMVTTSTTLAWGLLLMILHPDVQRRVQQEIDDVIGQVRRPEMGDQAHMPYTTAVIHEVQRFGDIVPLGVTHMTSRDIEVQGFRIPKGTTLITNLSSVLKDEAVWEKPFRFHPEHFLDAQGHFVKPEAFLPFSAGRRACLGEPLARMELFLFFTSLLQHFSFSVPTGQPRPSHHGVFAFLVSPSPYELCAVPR
Sequence of Protein phosphatase 1D (Homo sapiens) (O15297 whole entry, looked up): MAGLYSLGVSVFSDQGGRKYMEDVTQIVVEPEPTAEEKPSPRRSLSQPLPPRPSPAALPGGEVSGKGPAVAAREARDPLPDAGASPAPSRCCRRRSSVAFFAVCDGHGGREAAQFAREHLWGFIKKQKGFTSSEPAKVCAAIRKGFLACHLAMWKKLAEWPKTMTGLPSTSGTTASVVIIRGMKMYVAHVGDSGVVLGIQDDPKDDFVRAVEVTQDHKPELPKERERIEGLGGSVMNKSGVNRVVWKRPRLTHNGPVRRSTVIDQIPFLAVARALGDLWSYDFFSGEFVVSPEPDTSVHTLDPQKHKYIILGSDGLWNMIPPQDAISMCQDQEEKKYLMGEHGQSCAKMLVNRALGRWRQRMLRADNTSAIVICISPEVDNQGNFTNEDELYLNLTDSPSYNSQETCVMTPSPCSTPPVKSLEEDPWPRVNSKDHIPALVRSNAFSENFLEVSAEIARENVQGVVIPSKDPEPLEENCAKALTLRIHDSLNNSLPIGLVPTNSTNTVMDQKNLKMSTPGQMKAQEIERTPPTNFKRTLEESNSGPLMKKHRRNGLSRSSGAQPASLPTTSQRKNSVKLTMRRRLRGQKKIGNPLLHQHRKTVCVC
Sequence of Cytochrome P450 2C9 (Homo sapiens) (P11712 whole entry, looked up): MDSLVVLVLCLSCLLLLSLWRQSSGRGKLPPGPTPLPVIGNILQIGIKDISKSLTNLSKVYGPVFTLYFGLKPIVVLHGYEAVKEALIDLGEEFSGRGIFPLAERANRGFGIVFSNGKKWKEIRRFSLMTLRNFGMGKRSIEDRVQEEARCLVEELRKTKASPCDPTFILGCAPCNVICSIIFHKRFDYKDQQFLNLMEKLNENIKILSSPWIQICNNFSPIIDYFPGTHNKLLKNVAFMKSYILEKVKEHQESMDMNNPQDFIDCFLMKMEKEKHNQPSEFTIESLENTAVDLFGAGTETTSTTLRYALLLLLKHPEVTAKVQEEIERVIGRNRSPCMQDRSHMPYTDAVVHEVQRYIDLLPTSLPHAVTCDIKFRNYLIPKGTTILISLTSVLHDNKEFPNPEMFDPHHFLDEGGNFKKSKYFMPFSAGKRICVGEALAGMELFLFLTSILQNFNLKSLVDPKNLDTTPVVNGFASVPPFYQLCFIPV
Sequence of Calcium and integrin-binding protein 1 (Homo sapiens) (Q99828 whole entry, looked up): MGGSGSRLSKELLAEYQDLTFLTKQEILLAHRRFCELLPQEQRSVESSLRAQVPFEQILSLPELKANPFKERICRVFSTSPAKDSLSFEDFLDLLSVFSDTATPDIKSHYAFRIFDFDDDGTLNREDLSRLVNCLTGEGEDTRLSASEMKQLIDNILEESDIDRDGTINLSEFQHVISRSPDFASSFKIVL
Sequence of Cytochrome P450 3A4 (Homo sapiens) (P08684 whole entry, looked up): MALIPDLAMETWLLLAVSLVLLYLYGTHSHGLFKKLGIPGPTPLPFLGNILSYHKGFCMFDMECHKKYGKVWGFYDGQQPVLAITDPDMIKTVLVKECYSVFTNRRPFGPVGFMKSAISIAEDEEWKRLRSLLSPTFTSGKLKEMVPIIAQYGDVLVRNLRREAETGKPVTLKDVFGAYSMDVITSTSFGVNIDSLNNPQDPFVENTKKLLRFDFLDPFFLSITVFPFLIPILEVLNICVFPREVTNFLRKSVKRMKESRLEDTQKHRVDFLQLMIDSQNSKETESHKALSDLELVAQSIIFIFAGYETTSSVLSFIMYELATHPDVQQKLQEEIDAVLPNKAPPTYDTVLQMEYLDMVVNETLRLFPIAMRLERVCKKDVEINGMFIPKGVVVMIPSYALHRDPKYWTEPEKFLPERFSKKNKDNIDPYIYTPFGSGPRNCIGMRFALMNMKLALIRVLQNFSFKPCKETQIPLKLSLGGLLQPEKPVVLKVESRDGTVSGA

O=c1[nH]c(=O)n([C@H]2C[C@H](O)[C@@H](CO)O2)cc1I
outcome [1]: inactive
outcome [2]: inactive
outcome [3]: inactive
outcome [4]: inactive
outcome [5]: inactive
outcome [6]: inactive
outcome [7]: inactive
Potency [8]: inactive
Potency [9]: inactive
Potency [10]: inactive
Potency [11]: 3.35 µM (active) and 662 nM (active)

CN1C(=O)CC(c2ccccc2)C1=O (stereo not drawn)
outcome [1]: inactive
outcome [3]: inactive
outcome [4]: inactive
outcome [5]: inactive
outcome [6]: inactive
outcome [7]: inactive
Potency [8]: inactive
Potency [9]: inactive
Potency [10]: inactive
Potency [11]: inactive

CC(=O)NS(=O)(=O)c1ccc(N)cc1
outcome [1]: inactive
outcome [3]: inactive
outcome [4]: inactive
outcome [5]: inactive
outcome [6]: inactive
outcome [7]: inactive
Potency [8]: inactive
Potency [9]: inactive
outcome [12]: inactive
Potency [11]: inactive
Potency [13]: inactive

CCN1CC(CCN2CCOCC2)C(c2ccccc2)(c2ccccc2)C1=O (stereo not drawn)
outcome [1]: inactive
outcome [3]: inactive
outcome [4]: inactive
outcome [5]: inactive
outcome [6]: inactive
outcome [7]: inactive
Potency [8]: inactive
Potency [9]: 436 nM (active)
Potency [10]: inactive

O=C(NCC(O)CO)c1c(I)c(C(=O)NCC(O)CO)c(I)c(N(CCO)C(=O)CO)c1I (stereo not drawn)
outcome [1]: inactive
outcome [3]: inactive
outcome [4]: inactive
outcome [5]: inactive
outcome [6]: inactive
outcome [7]: inactive
Potency [8]: inactive
Potency [9]: inactive
Potency [10]: inactive
Potency [11]: inactive

O=C(O)c1ccc[n+]([O-])c1
outcome [1]: inactive
outcome [3]: inactive
outcome [4]: inactive
outcome [5]: inactive
outcome [6]: inactive
outcome [7]: inactive
Potency [8]: inactive
Potency [9]: inactive
Potency [10]: inactive

CCCC(O)C(CC)CO (stereo not drawn)
outcome [1]: inactive
outcome [3]: inactive
outcome [4]: inactive
outcome [5]: inactive
outcome [6]: inactive
outcome [14]: inactive
Potency [15]: inactive
max response [16]: 29.3%
Potency [8]: inactive
Potency [9]: inactive
Potency [10]: inactive
Potency [11]: inactive
Potency [13]: inactive

NNC(=O)CP(=O)(c1ccccc1)c1ccccc1
outcome [1]: inactive
outcome [3]: inactive
outcome [4]: inactive
outcome [5]: inactive
outcome [6]: inactive
outcome [7]: inactive
Potency [8]: inactive
Potency [9]: inactive
Potency [10]: 15.5 µM (active)

CCOc1ccccc1O[C@H](c1ccccc1)[C@H]1CNCCO1
outcome [1]: inactive
outcome [3]: inactive
outcome [4]: inactive
outcome [5]: inactive
outcome [6]: inactive
Potency [15]: 22.4 µM (active)
max response [16]: 9.87%
Potency [8]: inactive
Potency [10]: inactive

COc1ccc(C(=O)N2CCN(CC(=O)N3CCOCC3)CC2)cc1
outcome [1]: inactive
outcome [3]: inactive
outcome [4]: inactive
outcome [5]: inactive
outcome [6]: inactive
outcome [14]: inactive
Potency [15]: inactive
max response [16]: 17.3%
Potency [8]: inactive
Potency [9]: inactive
Potency [10]: inactive
Potency [11]: inactive
Potency [13]: inactive

CNc1c2c(nn1C)CCCC2
outcome [1]: inactive
outcome [3]: inactive
outcome [4]: inactive
outcome [5]: inactive
outcome [6]: inactive
outcome [7]: inactive
Potency [8]: inactive
Potency [9]: inactive
Potency [10]: inactive
